What all share (test): NCI-60 one-dose screen, 48 h (100 = growth as untreated, 0 = no growth, -100 = all killed)
One experiment deals with UACC-62 melanoma. The following applies: 10 µM unless noted.
The next experiment has as its system TK-10 renal. The following applies: 10 µM unless noted.
The test system of another experiment is MCF7 breast. The conditions noted are these: 10 µM unless noted.
The test system of another experiment is HL-60(TB) leukemia. The conditions noted are these: 10 µM unless noted.
The subject of another experiment is NCI-H226 lung. The following applies: 10 µM unless noted.
The next experiment relates to HOP-62 NSCLC. The following applies: 10 µM unless noted.
A further experiment has as its system NCI-H460 lung. The conditions noted are these: 10 µM unless noted.
For a further experiment, the system named is HOP-92 NSCLC. The following applies: 10 µM unless noted.
In a further experiment the test system is A549/ATCC NSCLC. The conditions noted are these: 10 µM unless noted.
The subject of another experiment is 786-0 renal. The conditions noted are these: 10 µM unless noted.
In the next experiment the test system is COLO 205 colon. The following applies: 10 µM.
In a further experiment the test system is DU-145 prostate. The following applies: 10 µM unless noted.
The subject of another experiment is K-562 leukemia. The following applies: 10 µM unless noted.
Another experiment deals with MALME-3M melanoma. The following applies: 10 µM unless noted.
For another experiment, the system named is MDA-MB-231 breast. The conditions noted are these: 10 µM unless noted.
The subject of another experiment is RXF 393 renal. The following applies: 10 µM unless noted.
The next experiment relates to SF-268 CNS. The conditions noted are these: 10 µM unless noted.
Another experiment concerns SF-295 CNS. The following applies: 10 µM unless noted.
The test system of another experiment is SF-539 CNS. The following applies: 10 µM unless noted.
The test system of another experiment is UACC-257 melanoma. The conditions noted are these: 10 µM unless noted.
The next experiment concerns M14 melanoma. The conditions noted are these: 10 µM unless noted.
The subject of another experiment is HCT-15 colon. The following applies: 10 µM.
The test system of a further experiment is HT29 colon. The conditions noted are these: 10 µM unless noted.
In another experiment the test system is SNB-75 CNS. The following applies: 10 µM unless noted.
The next experiment concerns SNB-19 CNS. The following applies: 10 µM unless noted.
Another experiment deals with PC-3 prostate. The following applies: 10 µM unless noted.
Another experiment relates to SK-MEL-5 melanoma. The following applies: 10 µM unless noted.
The next experiment has as its system LOX IMVI melanoma. The conditions noted are these: 10 µM unless noted.
The test system of the next experiment is SK-MEL-28 melanoma. The conditions noted are these: 10 µM unless noted.
For another experiment, the system named is SK-MEL-2 melanoma. The following applies: 10 µM unless noted.
The test system of a further experiment is SN12C renal. The following applies: 10 µM unless noted.
The next experiment concerns UO-31 renal. The conditions noted are these: 10 µM unless noted.
The next experiment has as its system ACHN renal. The following applies: 10 µM unless noted.
In a further experiment the test system is CAKI-1 renal. The conditions noted are these: 10 µM unless noted.
The test system of the next experiment is A498 renal. The conditions noted are these: 10 µM unless noted.
For a further experiment, the system named is CCRF-CEM leukemia. The following applies: 10 µM unless noted.
For another experiment, the system named is MOLT-4 leukemia. The following applies: 10 µM.
In the next experiment the test system is SR leukemia. The conditions noted are these: 10 µM.
In a further experiment the test system is RPMI-8226 leukemia. The conditions noted are these: 10 µM unless noted.
The test system of the next experiment is OVCAR-5 ovarian. The following applies: 10 µM unless noted.
The next experiment relates to OVCAR-4 ovarian. The following applies: 10 µM unless noted.
In a further experiment the test system is SK-OV-3 ovarian. The conditions noted are these: 10 µM unless noted.
In the next experiment the test system is IGROV1 ovarian. The following applies: 10 µM.
Another experiment concerns OVCAR-3 ovarian. The following applies: 10 µM unless noted.
Another experiment concerns HS 578T breast. The following applies: 10 µM unless noted.
The subject of a further experiment is NCI/ADR-RES ovarian. The following applies: 10 µM unless noted.
In another experiment the test system is T-47D breast. The following applies: 10 µM unless noted.
Another experiment has as its system BT-549 breast. The conditions noted are these: 10 µM.
The next experiment concerns MDA-MB-435 melanoma. The following applies: 10 µM unless noted.
Another experiment deals with SW-620 colon. The conditions noted are these: 10 µM unless noted.
For a further experiment, the system named is HCT-116 colon. The conditions noted are these: 10 µM unless noted.
A further experiment deals with HCC-2998 colon. The following applies: 10 µM unless noted.
In the next experiment the test system is KM12 colon. The conditions noted are these: 10 µM unless noted.
For a further experiment, the system named is NCI-H522 lung. The following applies: 10 µM unless noted.
The subject of the next experiment is OVCAR-8 ovarian. The conditions noted are these: 10 µM unless noted.

The panel holds about 83,000 compounds, 20% with a hit somewhere; the sample as a whole holds those more often.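 Cells were grown in 96-well plates and exposed to the test compound at a single concentration for 48 hours; results are reported as percent growth, with values below 10 considered active.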 A number with no mark means an inactive call. The source made the active and inactive calls.

Consider `NC(=O)CN1C(=O)C(Cc2ccc(O)cc2)N=C(c2cccc(O)c2)c2ccccc21` (centres undefined), for which the values for the growth in the experiment with UACC-62 melanoma, with TK-10 renal and with MCF7 breast were 80.7% [30 µM], 106% [30 µM] and 75.5% [30 µM], respectively.

In the case of `O=C(O)CCC1N=C(c2cccc(O)c2)c2ccccc2NC1=O` (centres undefined), the growth with UACC-62 melanoma is 88.5% [30 µM]; in the experiment on MCF7 breast it was 83.2% [30 µM].

As for `COc1cnc2c(c1)C(=O)c1c-2n(CCCNC2=NCCS2)c(=O)c2cc(Cl)ccc12`, in the experiment with HL-60(TB) leukemia, the growth was -63.8% (active).

Regarding `O=C(O)CN1C(=O)C(Cc2ccccc2)N=C(c2cccc(O)c2)c2ccccc21` (centres undefined), the figures for the growth in the experiment on UACC-62 melanoma, with TK-10 renal and in the experiment on MCF7 breast were 90.1% [30 µM], 96% [30 µM] and 79% [30 µM], respectively.

As for `CCOP(=O)(OCC)Oc1ccc(Sc2ccc(OP(=O)(OCC)OCC)cc2)cc1`, the growth in the experiment on NCI-H226 lung was 101%; with HOP-62 NSCLC it was 93.2%; with NCI-H460 lung, 113%; in the experiment on HOP-92 NSCLC, 79.7%; in the experiment with A549/ATCC NSCLC it was 97.5%; in the experiment with 786-0 renal, 92.6%. Further, the growth in the experiment on COLO 205 colon was 110%; in the experiment with DU-145 prostate, 103%; in the experiment on K-562 leukemia, 102%; with MALME-3M melanoma, 93.5%; with MDA-MB-231 breast, 119%; with RXF 393 renal, 106%. The growth in the experiment with SF-268 CNS was 100%; in the experiment with SF-295 CNS, 97.5%; in the experiment with SF-539 CNS, 104%; in the experiment on UACC-257 melanoma it was 93.1%; in the experiment on M14 melanoma it was 100%; in the experiment with HCT-15 colon, 107%. Moreover, the growth is 108% with HT29 colon; 95% in the experiment on SNB-75 CNS; 100% in the experiment on SNB-19 CNS; 90.9% with PC-3 prostate; 100% in the experiment on SK-MEL-5 melanoma; 111% in the experiment on UACC-62 melanoma. Moreover, the growth in the experiment on LOX IMVI melanoma is 107%; in the experiment on SK-MEL-28 melanoma, 111%; in the experiment with SK-MEL-2 melanoma it was 94%; in the experiment with SN12C renal, 101%; with UO-31 renal it was 75%; in the experiment with TK-10 renal, 107%. The growth is 115% in the experiment with ACHN renal; 93.1% in the experiment with CAKI-1 renal; 85.2% in the experiment with A498 renal; 96% in the experiment with HL-60(TB) leukemia; 86.3% with CCRF-CEM leukemia; 93.8% with MOLT-4 leukemia. Moreover, the growth with SR leukemia is 94.2%; in the experiment on RPMI-8226 leukemia, 90%; with OVCAR-5 ovarian it was 105%; in the experiment with OVCAR-4 ovarian it was 116%; in the experiment with SK-OV-3 ovarian, 103%; with IGROV1 ovarian, 98%. Also, the growth with OVCAR-3 ovarian was 111%; in the experiment on HS 578T breast, 109%; in the experiment with NCI/ADR-RES ovarian, 93.7%; in the experiment with T-47D breast, 97.9%; with BT-549 breast, 96%; in the experiment with MDA-MB-435 melanoma it was 96.8%. For the same compound, the growth with SW-620 colon was 113%; with MCF7 breast, 118%; with HCT-116 colon it was 100%; in the experiment on HCC-2998 colon it was 102%; in the experiment with KM12 colon, 99.9%.

With `CCN(CC)CCCCCNc1cc(OC(=O)c2ccccc2)cc2cccnc12`, the growth with HL-60(TB) leukemia is 79.8%.

With `CN1C(=O)C(CCC(=O)O)N=C(c2cccc(O)c2)c2ccccc21` (centres undefined), the growth is 82% [30 µM] with UACC-62 melanoma, 113% [30 µM] with TK-10 renal and 89% [30 µM] with MCF7 breast.

Turning to `c1ccc(CCc2ccccc2-c2cc(-c3ccccc3)on2)cc1`, the growth with HL-60(TB) leukemia is 76.2%.

Turning to `COc1ccc(OC)c(N(CCN2C(=O)c3ccccc3C2=O)C(=O)CCl)c1`, the growth with HL-60(TB) leukemia is -63.3% (active).

For the compound `CCC[CH2][Sn]1([CH2]CCC)[O]C(=O)c2cccc([N+](=O)[O-])c2C(=O)[O]1`, the growth in the experiment on NCI-H226 lung was -83.1% (active); in the experiment with HOP-62 NSCLC it was -90.7% (active); with NCI-H460 lung, -5.56% (active); with HOP-92 NSCLC, -91.7% (active); in the experiment with NCI-H522 lung it was -94.8% (active); in the experiment with A549/ATCC NSCLC, 42.4%. In addition, the growth in the experiment with 786-0 renal was -97.3% (active); in the experiment on COLO 205 colon, -97.1% (active); in the experiment on DU-145 prostate, -96.7% (active); in the experiment on K-562 leukemia, -12.3% (active); in the experiment with MALME-3M melanoma it was -88.4% (active); in the experiment with MDA-MB-231 breast it was -89.1% (active). Besides, the growth was -95.2% (active) in the experiment with RXF 393 renal; -90.1% (active) in the experiment with SF-268 CNS; -36.9% (active) with SF-295 CNS; -99.5% (active) with SF-539 CNS; -94.1% (active) in the experiment with UACC-257 melanoma; -89.2% (active) with M14 melanoma. The growth with HT29 colon was -75% (active); in the experiment with SNB-75 CNS, -82.3% (active); with PC-3 prostate, -67.5% (active); in the experiment with SK-MEL-5 melanoma, -89.8% (active); with UACC-62 melanoma it was -88.3% (active); with SK-MEL-28 melanoma, -93.3% (active). Moreover, the growth in the experiment with SK-MEL-2 melanoma was -92% (active); with UO-31 renal, -100% (active); with TK-10 renal, -95.7% (active); with ACHN renal, -100% (active); in the experiment with CAKI-1 renal, -93.4% (active); with A498 renal, -94.5% (active). Moreover, the growth was -48.2% (active) in the experiment with HL-60(TB) leukemia; -47.7% (active) in the experiment with CCRF-CEM leukemia; -24.4% (active) in the experiment with MOLT-4 leukemia; -31.6% (active) in the experiment with SR leukemia; -40.5% (active) with RPMI-8226 leukemia; -93.1% (active) in the experiment on OVCAR-8 ovarian. For the same compound, the growth in the experiment on OVCAR-5 ovarian is -95.6% (active); with OVCAR-4 ovarian it was -91.6% (active); in the experiment on SK-OV-3 ovarian, 12.2%; in the experiment with IGROV1 ovarian it was -76% (active); with OVCAR-3 ovarian, -99.3% (active); in the experiment on HS 578T breast, -11.6% (active). Moreover, the growth in the experiment with NCI/ADR-RES ovarian was -54.4% (active); in the experiment on T-47D breast it was -76.3% (active); in the experiment on BT-549 breast, -99.6% (active); with SW-620 colon, -54.6% (active); in the experiment with MCF7 breast, -99% (active); in the experiment on HCT-116 colon it was -100% (active). The values for the growth in the experiment with HCC-2998 colon and with KM12 colon were -84.7% (active) and -83.9% (active), respectively.

In the case of `CCCCOC(=O)Oc1ccc(C(=O)Oc2ccc(OCC)cc2)cc1`, in the experiment on HL-60(TB) leukemia, the growth was 109%.
